# Test results as given in PubChem BioAssay AID2314 (National Center for Advancing Translational Sciences (NCATS), 2010).
# About 37,000 (12%) of roughly 300,000 compounds were called active. This excerpt belongs to a sample that is enriched for actives. Unmarked numbers belong to inactive results. No stated cut-off is given here; in the data, active means max response mostly above about 13% (no sharp cut-off); inactive means mostly below about 14%.
# Assay: Cycloheximide Counterscreen for Small Molecule Inhibitors of Shiga Toxin; further: read at 38.3 µM for the half of the compounds with a filed dose; 0% is about no effect
# Details: cell reporter, cycloheximide protein synthesis inhibition counterscreen; active compounds read high
row,Compound,max response
1,Cc1cccc(-c2nnc(SCC(=O)O)n2Cc2ccccc2)c1,-1.57%
2,CC(Sc1nnc(CNC(=O)c2ccccc2F)n1C)C(=O)Nc1nccs1 (stereo not given),-1.64%
3,Cc1ccc(S(=O)(=O)N(C)C)cc1NC(=O)COC(=O)C1COc2ccccc2O1 (stereo not given),-1.56%
4,Cc1ccc(OCC(=O)Nc2ccc3oc(=O)ccc3c2)cc1C,-4.02%
5,O=c1oc2ccccc2cc1-c1csc(Nc2ccc(O)cc2)n1,46% (active)
6,COc1ccc(CCc2nc(-c3cccs3)no2)cc1,67.2% (active)
7,CC(c1ccccn1)N(C)C(=O)c1ccc2nc(Cc3cccc(Cl)c3)oc2c1 (stereo not given),52.7% (active)
8,COc1cccc(CNc2nc3nc4c(c(=O)n3[nH]2)CCC4)c1,-3.21%
9,Cc1ccc2nc(/C(C#N)=C\c3ccc(OC(=O)c4cccs4)cc3)[nH]c2c1,29.1% (active)
10,O=C(OCc1ccc(-c2ccccc2)cc1)c1cccc(O)c1,57.7% (active)
11,O=C1Nc2cc(C(=O)N3CCC(N4CCCCC4)CC3)ccc2S/C1=C\c1ccccc1,-5.33%
12,COC(=O)c1cc(-c2cccs2)nc2ccccc12,-2.85%
13,Cc1ccc(C(CNC(=O)Nc2ccccc2)N2CCN(C)CC2)cc1 (stereo not given),-1.45%
14,COc1cc(NC(=O)c2ccccc2)c(OC)cc1NC(=O)Cc1ccccc1,-0.835%
15,COc1ccccc1N1CCN(S(=O)(=O)c2ccc3c(c2)NC(=O)CS3)CC1,5.75%
16,COc1ccc(OC)c(-c2csc(-c3cccs3)n2)c1,30.2%
17,CC(=O)N1CCOc2ccc(S(=O)(=O)N3CCN(c4cccc(C(F)(F)F)c4)CC3)cc21,-4.21%
18,COc1ccc(CN2CCCC(C(=O)c3ccc(Cl)cc3)C2)cc1Cn1cncn1 (stereo not given),-7%
19,O=C(c1ccc(N2CCOCC2)c([N+](=O)[O-])c1)N1CCN(S(=O)(=O)c2cccs2)CC1,-2%
20,O=C(OCC(O)C(O)COC(=O)c1ccccc1)c1ccccc1 (stereo not given),-1.94%
21,CCc1cccc(CC)c1NC(=S)NCc1ccc2[nH]c(C)cc2c1,-2.68%
22,Cc1ccc(NS(=O)(=O)c2ccc(F)cc2)nc1,-3.76%
23,COc1ccc(NC(=S)N2CCc3cc(OC)c(OC)cc3C2)cc1,14.2%
24,COCCNC(=S)N(CCc1c(C)[nH]c2ccc(C)cc12)Cc1cccnc1,-0.385%

row,Compound,max response
1,CC1Cc2cc(/C(O)=C3\C(=O)C(=O)N(Cc4cccnc4)C3c3ccccc3F)ccc2O1 (stereo not given),-1.92%
2,Cc1ccc(C23CC4CC(CC(C(=O)NCC(=O)O)(C4)C2)C3)cc1,-6.43%
3,CC(NC(=O)C(=O)NN=C1CCC(C(C)(C)C)CC1)c1ccccc1 (stereo not given),1.38%
4,COc1ccc(S(=O)(=O)N2CCOC2CNC(=O)C(=O)NCc2ccncc2)cc1OC (stereo not given),-2.13%
5,CCN(CC)CCN1C(=O)C2C(C(=O)Nc3ccc(Br)cc3)C3C=CC2(O3)C1C(=O)NC1CCCCC1 (stereo not given),-5.6%
6,COc1cccc(NC(=O)COc2cc(C)cc3oc(=O)cc(C)c23)c1,-6.8%
7,CC(C)COC(=O)c1ccc(NC(=O)C2C3C=CC(C3)C2C(=O)O)cc1 (stereo not given),29% (active)
8,O=C(/C=C/c1c(F)cccc1Cl)Nc1nn[nH]n1,-1.57%
9,N#C/C(=C1\CCCN1)c1nc(-c2ccccc2)cs1,23% (active)
10,COC(=O)c1ccc(COc2ccc(C#N)cc2)o1,0.875%
11,CNC(=S)N/N=C/c1cn(Cc2ccc(C)cc2)c2ccccc12,3.75%
12,CC(=O)c1ccc(OC(=O)N2CCOCC2)cc1,11.8%
13,Cc1ccc(-n2c(SCC(=O)Nc3ccc4c(c3)OCO4)nnc2-c2ccoc2C)cc1,-6.42%
14,CC(NC(=O)CNC(=O)Cc1cccc2ccccc12)c1ccc(S(N)(=O)=O)cc1 (stereo not given),4.99%
15,CC(=O)Nc1c2c(nn1-c1cccc(C)c1)CSC2,8.26%
16,C=CCc1ccccc1OCC(=O)N/N=C/c1ccccc1OCC,9.76%
17,C[n+]1cc(-c2ccccc2)oc1-c1ccccc1,52.4% (active)
18,COc1ccc(NC(=O)CSc2ncnc3[nH]ncc23)cc1,1.38%
19,Nc1[nH]c(=S)nc2nc(-c3ccccc3)c(-c3ccccc3)nc12,-2.36%
20,C/C(=N\NC(=O)C1(C)CC1(Br)Br)c1ccc(C)cc1C (stereo not given),12.6%
21,Cc1ccc(C(=O)NNC(=O)c2cccs2)cc1,33.4% (active)
22,COc1ccc(-n2ncc3c(SCC(=O)NNC(C)=O)ncnc32)cc1,26.3% (active)
23,Cc1cc(C)cc(Oc2nc3c(C)cccn3c(=O)c2/C=C(\C#N)C(=O)NC2CCS(=O)(=O)C2)c1 (stereo not given),-2.61%
24,O=C(Nc1ccccc1)N1CCN(C(=O)Nc2ccccc2)CC1,-0.439%

row,Compound,max response
1,COc1ccc(C(=O)C[n+]2ccc(N)c(C)c2C)cc1,-5.16%
2,Cc1ccnc(N2CCCC(C(=O)NC3CC3)C2)n1 (stereo not given),-3.55%
3,COC(=O)C1=C(C)N(c2ccc(C)cc2)/C(=C/c2ccc(O)cc2)C1=O,-3.37%
4,CC(=O)Cn1ncc(N2CCOCC2)c(Br)c1=O,8.19%
5,Cc1ccc(CC2C(=O)N(c3ccc(F)cc3)C(=O)C2C)cc1 (stereo not given),7.99%
6,O=C(CCCN1CCc2[nH]c3ccc(F)cc3c2C1)c1ccc(F)cc1,-1.91%
7,CC(C)c1ccc(OCC(O)CN2CCN(c3ccccn3)CC2)cc1 (stereo not given),-1.42%
8,C/C(=N\NC(=O)NC1CCCCC1)c1ccc(OC(F)F)cc1OC(F)F,9.08%
9,CC(C)C(=O)Nc1c(O)c2ccccc2[nH]c1=O,-0.723%
10,S=c1[nH]nc(NCCc2ccccc2)s1,-2.47%
11,Cn1cccc1/C=N/NC(=O)CNc1cccc2ccccc12,4.6%
12,CC1(C(=O)NCCc2c[nH]c3ccccc23)C=CC2(CCCCC2)N1C(=O)c1ccccc1 (stereo not given),17.5%
13,CCS(=O)(=O)C1=NSC2=NC(=O)/C(=C\c3cc(C)n(-c4cccc(OC)c4)c3C)C(=N)N21,3.96%
14,CC(C)Oc1ccc(/C=N/NC(=O)c2nnn(-c3nonc3N)c2CN(C)C2CCCCC2)cc1,-0.539%
15,CCOc1ccccc1NS(=O)(=O)c1c[nH]c(C(=O)OC)c1,-0.295%
16,Cc1cc(C(=O)N/N=C/c2ccc(O)c([N+](=O)[O-])c2)c(C)n1-c1ccc(F)cc1,24.9% (active)
17,Cc1ccc(S(=O)(=O)N(CC(=O)Nc2cccnc2)c2ccc(Br)cc2)cc1,18.2%
18,CN(c1ccc(OCC(=O)OCC(=O)Nc2cccc([N+](=O)[O-])c2)cc1)S(=O)(=O)c1ccc(F)cc1,5.41%
19,O=C(Nc1cccc(OC(=O)N2CCCCC2)c1)N1CCOCC1,5.17%
20,CCOC(=O)c1ccc(NC(=O)c2nc[nH]c2C(=O)NCc2ccccc2)cc1,-1.19%
21,Cc1ccc(OCc2nnc(SC3CCc4ccccc4C3=O)n2C)cc1 (stereo not given),4.12%
22,CSc1ncc(C(=O)NCCCc2ccccc2)c(C)n1,10.8%
23,O=C(O)CCn1cc(/C=C/C(=O)c2ccc(Cl)cc2)c(-c2cccc(Br)c2)n1,0.455%
24,O=C(CCS(=O)(=O)Cc1ccccc1)Nc1ccc2c(c1)OCCO2,-1.91%

row,Compound,max response
1,CN(C)CCCNC(=O)c1cc(C(=O)Cc2ccc(Cl)cc2)c[nH]1,0.733%
2,CCCCCNC(=O)Cc1ccc(OC)cc1,-1.71%
3,CCn1c(CSc2nc(C)cc(C)n2)nnc1SCC(N)=O,-2.49%
4,Cc1ccc(S(=O)(=O)N2CCC(=O)N([C@H](COCc3ccccc3)Cc3ccccc3)CC2)cc1,7.08%
5,COc1ccc(NC(=O)/C(Cl)=C(/Cl)S(=O)Cc2ccc(C)cc2)cn1 (stereo not given),-12.1%
6,O=C(Nc1ccc(Cl)cc1)OCc1cc(-c2ccccc2)on1,22.5% (active)
7,Cc1ccc(-c2cn3cc(C)ccc3n2)cc1,-15.5%
8,Cc1ccc(CNC(=O)CN2CCN(Cc3ccc(Cl)cc3)C2=O)cc1,-4.69%
9,CC(C)(C)OC(=O)NCCCCCC(=O)N/N=C/c1coc2ccccc2c1=O,37.7% (active)
10,Cc1ccccc1-n1nnc2c(=O)oc3ccccc3c21,-0.308%
11,O=C(CSc1nnc(-c2ccncc2)o1)NCc1ccc(Cl)cc1,-4.87%
12,O=C(NCCCn1ccnc1)c1cc(Br)c(Br)s1,-0.73%
13,COc1ccccc1C(=O)N1CCNC(=O)C1CC(=O)Nc1ccc(Cl)cc1 (stereo not given),-1.23%
14,CCc1ccc(NC(=O)N2CCN(c3ccccc3)CC2)cc1,12%
15,COc1ccc(N2CCN(S(=O)(=O)c3ccc4c(c3)NC(=O)C(C)C(=O)N4)CC2)cc1 (stereo not given),-1.38%
16,CCOc1ccc(N(CC(=O)NCCOc2ccccc2OC)S(=O)(=O)c2ccccc2)cc1,1.62%
17,COC(=O)c1c(C)[nH]c(C(=O)/C=C/c2ccc(Cl)cc2)c1C,30.8% (active)
18,CCCCCCOC(=O)NCC(O)c1ccccc1 (stereo not given),29.3% (active)
19,O=C(NN1C(=O)C2C3C=CC(C4CC34)C2C1=O)c1ccc(Cl)cc1 (stereo not given),3.35%
20,Clc1ccc(-c2cc(COc3ccccc3)no2)cc1Cl,-2.19%
21,COc1cccc(/C(C)=N/Nc2ncc(Cl)cc2Cl)c1,41.6% (active)
22,COc1cccc(NC(=O)NCc2ccc(F)cc2)c1,10.4% (active)
23,COc1ccc(Nc2nc(=O)[nH]nc2C)cc1,-2.63%
